According to PMC11062922 (Nature Chemical Biology, 2023):
Where two headings read alike, the source gives them in different places.

Tests used:
Design in all cases: species or system human, MV4-11 + K-562 + COLO205 + SK-N-BE2 + OVCAR-8
PDXK = conditions: read-out: apparent Kd, compound concentrations: 100 nM and 1000 nM (sheet 'Samples'), n = 1
ACAD8 = conditions: read-out: apparent Kd, n = 1
VDAC3 = conditions: read-out: apparent Kd, n = 1
BMPR2 = conditions: read-out: apparent Kd, compound concentrations: 100 nM and 1000 nM (sheet 'Samples'), n = 1
ILK = conditions: read-out: apparent Kd, n = 1
NEK3 = conditions: read-out: apparent Kd, n = 1
EPHA7 = conditions: read-out: apparent Kd; compound concentrations: 100 nM and 1000 nM (sheet 'Samples'), CATDS: 1.2240200797628401E-2; n = 1
MST1R = conditions: read-out: apparent Kd, n = 1
MAP2K6 = conditions: read-out: apparent Kd, n = 1
CDK13 = conditions: read-out: apparent Kd, compound concentrations: 100 nM and 1000 nM (sheet 'Samples'), n = 1
ADCK3 = conditions: read-out: apparent Kd, n = 1
BMPR1B = conditions: read-out: apparent Kd; compound concentrations:100 nM and 1000 nM (sheet 'Samples'); n = 1
TAOK3 = conditions: read-out: apparent Kd, n = 1
ERN2 = conditions: read-out: apparent Kd; compound concentrations:100 nM and 1000 nM (sheet 'Samples'); n = 1
[1] = compound concentrations:100 nM and 1000 nM (sheet 'Samples')

CN(c1ccc(NC(=O)N2CCN(CCCN3CCOCC3)CC2)cc1)c1ccnc(Nc2ccc(CS(C)(=O)=O)cc2)n1.Cl [GW830899A]
potency estimated from few doses (PDXK; CATDS: 3.03985195702474E-2): 617 nM

COc1ccc(-c2cc3c(N)ncnc3o2)cc1 [GW642138X]
potency estimated from few doses (ACAD8; compound concentrations: 100 nM and 1000 nM (sheet 'Samples'), CATDS: 9.2281876473195495E-2): 2170 nM | potency estimated from few doses (VDAC3; compound concentrations: 100 nM and 1000 nM (sheet 'Samples'), CATDS: 9.45617395095774E-2): 2060 nM

O=C(O)C(F)(F)F.O=c1[nH]ccc2nc(N[C@@H]3CCNC3)nc(Nc3ccc4c(c3)S(=O)(=O)CC4)c12 [GSK2181306A]
potency estimated from few doses (BMPR2; CATDS: 3.4513086619766098E-2): 68.7 nM | potency estimated from few doses (ILK; compound concentrations: 100 nM and 1000 nM (sheet 'Samples'), CATDS: 7.7202242880441098E-3): 2320 nM

CC(C)Oc1ccc2c(-c3ccnc(Nc4ccc(N5CCN(C)CC5)cc4)n3)cnn2n1 [GW696155X]
potency estimated from few doses (NEK3; [1]): 421 nM

CCn1c(-c2cccnc2O)nc2cnccc21 [SB-736715]
potency estimated from few doses (EPHA7): 2080 nM | potency estimated from few doses (ILK; compound concentrations: 100 nM and 1000 nM (sheet 'Samples'), CATDS: 1.2476704483333699E-2): 1980 nM | potency estimated from few doses (MST1R; compound concentrations: 100 nM and 1000 nM (sheet 'Samples'), CATDS: 1.2580908946689701E-2): 1930 nM

FC(F)(F)c1ccc(-c2ncn(CCCN3CCOCC3)c2-c2ccncc2)cc1 [SB-217780]
potency estimated from few doses (ACAD8; compound concentrations: 100 nM and 1000 nM (sheet 'Samples'), CATDS: 0.18065047008749499): 2210 nM

COc1cc[nH]c1/C=C1\C(=O)Nc2ccc(F)c(C#CC3(O)CCNCC3)c21.Cl [RO0282986-001]
potency estimated from few doses (MAP2K6; compound concentrations: 100 nM and 1000 nM (sheet 'Samples'), CATDS: 9.6893915598830205E-3): 1500 nM

c1cnn2ncc(-c3ccnc(Nc4ccc5c(c4)OCCO5)n3)c2c1 [GW806290X]
potency estimated from few doses (NEK3; compound concentrations: 100 nM and 1000 nM (sheet 'Samples'), CATDS: 2.00420212482838E-2): 2000 nM

CCN(CC)Cc1ccc(Nc2nccc(-c3cnn4ncccc34)n2)cc1 [GW780056X]
potency estimated from few doses (CDK13; CATDS: 1.9982527917222499E-2): 1330 nM | potency estimated from few doses (PDXK; CATDS: 2.0244692732670499E-2): 1270 nM

CS(=O)(=O)Nc1cccc(-c2ccc3c(NC(=O)C4CC4)n[nH]c3c2)c1 [SB-742864]
potency estimated from few doses (ADCK3; compound concentrations: 100 nM and 1000 nM (sheet 'Samples'), CATDS: 0.16822822033669799): 659 nM

CNCc1ccc(-c2cc(-c3nc(-c4ccc(S(=O)(=O)C(C)C)cc4)cnc3N)on2)cc1 [VE-822]
potency estimated from few doses (BMPR1B): 868 nM

Cc1ccccc1C1=C(c2cn(C)c3ccccc23)C(=O)NC1=O [RO0317612-000]
potency estimated from few doses (PDXK; CATDS: 0.20460809182567499): 529 nM

CCn1c(-c2nonc2N)nc2c(C#CC(C)(C)O)nc(O[C@@H](CN)c3ccccc3)cc21.O=C(O)C(F)(F)F [GSK1007102B]
potency estimated from few doses (ADCK3; [1]): 1060 nM | potency estimated from few doses (MAP2K6; [1]): 1690 nM

O=C1N=C(NCCCc2ccccc2)S/C1=C\c1ccc2ncccc2c1 [RO4493941-000]
potency estimated from few doses (ADCK3; compound concentrations: 100 nM and 1000 nM (sheet 'Samples'), CATDS: 7.1008465963160003E-2): 940 nM

COC(=O)c1cccc(NC(=O)NC2CCN(c3ccnc(Nc4cc(OC)c(OC)c(OC)c4)n3)C2)c1 (stereo not shown) [GSK1379767A]
potency estimated from few doses (ADCK3; compound concentrations: 100 nM and 1000 nM (sheet 'Samples'), CATDS: 9.7786771136585404E-2): 1860 nM | potency estimated from few doses (VDAC3; compound concentrations: 100 nM and 1000 nM (sheet 'Samples'), CATDS: 0.107496122866376): 1480 nM

NC(=O)c1cc(-c2ccccc2)cc2c(C3CCNCC3)c[nH]c12 [GSK301362A]
potency estimated from few doses (ACAD8; [1]): 1750 nM | potency estimated from few doses (TAOK3; [1]): 1570 nM

O=C(O)C(F)(F)F.O=C(O)C(F)(F)F.O=c1[nH]ccc2nc(N[C@@H]3CCCNC3)nc(Nc3ccc(S(=O)(=O)N4CCOCC4)cc3)c12.O=c1[nH]ccc2nc(N[C@@H]3CCCNC3)nc(Nc3ccc(S(=O)(=O)N4CCOCC4)cc3)c12 [GSK2177277A]
potency estimated from few doses (BMPR2; CATDS: 8.2432165271610295E-3): 514 nM | potency estimated from few doses (MST1R; compound concentrations: 100 nM and 1000 nM (sheet 'Samples'), CATDS: 6.3226356559210701E-3): 1690 nM | potency estimated from few doses (TAOK3; compound concentrations: 100 nM and 1000 nM (sheet 'Samples'), CATDS: 6.2703295867196796E-3): 1770 nM

CN(C)CC(O)COc1ccc(Nc2nccc(-c3cnn4nc(N5CCOCC5)ccc34)n2)cc1 (stereo not shown) [GW767488X]
potency estimated from few doses (NEK3; [1]): 467 nM

Cc1occc1-c1nc(N)c(OC[C@@H](N)Cc2c[nH]c3ccccc23)cc1-c1cc2c(C)n[nH]c2cn1 [GSK1660450B]
potency estimated from few doses (TAOK3; [1]): 76 nM | potency estimated from few doses (VDAC3; [1]): 102 nM

NS(=O)(=O)c1ccc(NC=C2C(=O)Nc3ccc4ncsc4c32)cc1 [GW589933X]
potency estimated from few doses (CDK13; CATDS: 1.7118564959648301E-2): 1700 nM

Nc1nc(-c2ccc3c(N)n[nH]c3c2)cc(N2CCCC(NC(=O)c3ccccc3)C2)n1 (stereo not shown) [GSK2286775B]
potency estimated from few doses (ERN2): 1580 nM | potency estimated from few doses (ILK; [1]): 1790 nM | potency estimated from few doses (MST1R; [1]): 2250 nM

CC(C)N1CC(=O)N(C)c2cnc(Nc3cccc(S(=O)(=O)CCN4CCOCC4)c3)nc21 [BI00009348]
potency estimated from few doses (BMPR2; CATDS: 7.5564324360796103E-2): 646 nM

Cn1cc(C2=C(c3c(S(C)=O)n(C)c4ccccc34)C(=O)NC2=O)c2ccccc21 (stereo not shown) [RO0317379-000]
potency estimated from few doses (PDXK; CATDS: 0.122248811016512): 1030 nM

O=C(Nc1n[nH]c2nc(-c3ccccc3O)ccc12)C1CC1 [SB-711880]
potency estimated from few doses (MAP2K6; [1]): 1810 nM
